Compound activity deposited in PubChem by University of Pittsburgh Molecular Library Screening Center.
Many of the other results were omitted from the sample, so hits are more common in it than they were.
HIV RNase H inh-1 – HIV-1 RT RNase H inhibitors, primary screen, biochemical, fluorescence. Gag-Pol polyprotein (Human immunodeficiency virus type 1 group M subtype B (isolate …. RT-RNase H RNA/DNA duplex cleavage. inhibition, % at 10 µM. 65,000 tested, 1.9% active; in the data active = inhibition above about 50%
HIV RNase H inh-2 – HIV-1 RT RNase H inhibitors, retest, confirmation, biochemical; Recombinant RT RNase H, fluorescent RNA/DNA duplex cleavage; shares compounds with HIV RNase H inh-1; 1,000 tested, 39% active; AID 651, 2007; inhibition, % at 10 µM; in the data active = inhibition above about 48%; inconclusive = no clear call, values can overlap the other calls
Hits are given with their value; 0 = inactive; ? = inconclusive.

SMILES	HIV RNase H inh-1	others
CCC(C)c1ccc(O)c(NC(=O)c2ncn[nH]2)c1 (configuration not stated)	0
CC(=O)N(Cc1cc(=O)[nH]c2ccccc12)c1ccccc1	0
CC1(O)c2ccccc2C(=O)N1CCc1ccccc1F (configuration not stated)	89	HIV RNase H inh-2=0
COc1ccc(/C(O)=C2/C(=O)C(=O)N(CCCN(C)C)C2c2ccc(C)o2)cc1Cl (configuration not stated)	0
COCCNC(=O)c1c(N)n(/N=C/c2cccs2)c2nc3ccccc3nc12	0
NC(=O)c1nsc(C(=O)N(CC(=O)NCc2ccc3c(c2)OCO3)C2CCCC2)c1N	0
Cc1ccc(-c2nnn(CC(=O)N(CC(=O)NC(C)C)c3cnc4ccccc4c3)n2)o1	0
Cn1c(=O)c2sccc2n2c(CCCC(=O)NCc3ccc4c(c3)OCO4)nnc12	0
COc1cc(OC)c(C2CC(=O)N3CN(c4ccc(C)cc4)CSC3=C2C#N)cc1OC (configuration not stated)	0
COC(=O)C1=C(C)N(C)C(C)=C(C(=O)OC)C1c1ccc(F)c(Br)c1	0
O=C(COc1ccccc1)Nn1cnc2ccccc21	0
O=C(COc1ccc2ccc(=O)oc2c1)Nc1ccc2c(c1)OCCO2	0
COC(=O)c1ccc(NC(=O)C23CCC(C)(C(=O)O2)C3(C)C)cc1 (configuration not stated)	0
COc1ccc(-n2nc3cc(C)c(NC(=O)CC(C)C)cc3n2)cc1	65	HIV RNase H inh-2=61
O=C(c1c(Cl)nc2sccn12)N1CCN(c2cccc(Cl)c2)CC1	0
Cc1ccc(-c2nn3c(C)nnc3s2)cc1NC(=O)c1ccc(-c2cccc(Cl)c2)o1	0
O=C(NCc1nc(-c2ccccc2)no1)c1ccc2c(c1)OCO2	0
COc1cc(S(=O)(=O)Nc2ccccc2C)ccc1Cl	0
CCC(C(=O)NC1CCCC1)N(C(=O)Cn1nnc(-c2ccc(C)o2)n1)c1cnc2ccccc2c1 (configuration not stated)	66	HIV RNase H inh-2=0
COc1cc(-c2nnc3sc(Cc4ccccc4)nn23)cc(OC)c1OC	0
CCOC(=O)c1c(C)n(C)c2ccc(O)c(CN3CCN(C)CC3)c12	0
Cc1cccnc1NC(=O)c1c(O)c2cccc3c2n(c1=O)CCC3	0
Cc1cc(=O)oc(C)c1C(=O)NCCCN1CCN(c2ccccc2F)CC1	0
CCCCCOc1ccc(C2C(C(C)=O)=C(C)Nc3ncnn32)cc1OC (configuration not stated)	64	HIV RNase H inh-2=0
CCCCn1c2nc3ccccc3nc2c2c(=N)oc(C)nc21	0
SMILES	HIV RNase H inh-1	others
C=CCOC(=O)C1=C(C)NC(SCC(=O)Nc2ccc(C)c(Cl)c2)=C(C#N)C1c1ccco1 (configuration not stated)	94	HIV RNase H inh-2=85
Clc1cccc(-c2nn3c(-c4ccncc4)nnc3s2)c1	0
CCCc1nc(S(=O)(=O)Cc2ccc(Cl)cc2Cl)n[nH]1	0
CCOC(=O)C1=C(C)N=c2s/c(=C/c3ccco3)c(=O)n2C1c1cccc(OC)c1 (configuration not stated)	0
O=C(CN1CCCCC1)Nc1cccc(-n2cnnn2)c1	0
CCOC(=O)c1cnc(SCC(=O)Nc2nc(C)c(C)s2)nc1N	0
CCCOc1ccc(C(=O)c2nc3c(n2O)CCCC3)cc1	0
N#Cc1c(NCCO)nc(NCc2ccccc2)c2c1CCN(Cc1ccccc1)C2	0
O=C(CSc1ccc2nnc(-c3ccccn3)n2n1)NCC1CCCO1 (configuration not stated)	0
O=C(c1ccccc1C(F)(F)F)N1CCN(S(=O)(=O)c2ccccc2)CC1	0
CCCCCCC(=O)N(O)C1CC(=O)N(Cc2ccccc2)C1=O (configuration not stated)	66	HIV RNase H inh-2=0
O=C(O)CCc1ccc(-c2cccs2)o1	89	HIV RNase H inh-2=0
COC(=O)C1Sc2[nH]c(=O)sc2C2c3ccccc3OC(=O)C12 (configuration not stated)	0
O=C(CSc1ccc2nnc(-c3ccc(Cl)cc3)n2n1)N1CCN(c2ccccc2)CC1	60	HIV RNase H inh-2=0
COc1cccc(-c2nc(-c3ccc(NC(=O)Cc4ccccc4OC)cc3)no2)c1	0
CCOC(=O)c1cc(-c2ccc(C)cc2)n(CC(=O)NCc2ccco2)c1C	58	HIV RNase H inh-2=0
Cc1cc(C)n2c(SC/C(O)=C(\C#N)c3nc4ccccc4[nH]3)nnc2n1	83	HIV RNase H inh-2=?
CC1CCN(CCCNC(=O)Cc2c(C(=O)O)n(C)c3ccccc23)CC1	0
COc1ccc(CCN2C(=O)CC(C(N)=O)SC2=Nc2ccccc2)cc1OC (configuration not stated)	0
N#Cc1cc2c([nH]c1=S)CCCCCC2	81	HIV RNase H inh-2=0
COCCNC(=O)CN(C(=O)CCC(=O)Nc1nccs1)c1ccccc1OC	0
CCc1ccccc1N(C(=O)c1cccs1)C1C=CS(=O)(=O)C1 (configuration not stated)	0
CN(C)CCCN1C(=O)C(O)=C(C(=O)c2cccs2)C1c1ccccn1 (configuration not stated)	0
NC(=O)c1c(NC(=O)C2CCCO2)sc2c1CCC2 (configuration not stated)	0
Cc1cc(NC(=O)COC(=O)CCCOc2ccc(Cl)cc2C)no1	0
SMILES	HIV RNase H inh-1	others
COc1cccc(-c2nnc3n2N=C(C(C)(C)C)CS3)c1	0
O=C(NCCCn1ccnc1)C(Cc1ccccc1)N1C(=O)c2ccccc2C1=O (configuration not stated)	55	HIV RNase H inh-2=0
CCC(c1nnnn1C(C)(C)C)N1CCN(c2cc(Cl)ccc2C)CC1 (configuration not stated)	0
CC(=O)C1C(c2ccccc2OC(F)F)NC(=O)NC1(O)C(F)(F)F (configuration not stated)	0
Cc1cc(NC(=O)CN2CCN(c3ccccc3F)CC2)nc2c1c(=O)oc1ccccc12	0
O=C(CSc1ccc2nnc(-c3cccc(F)c3)n2n1)NCC1CCCO1 (configuration not stated)	73.3	HIV RNase H inh-2=0
CC(C)n1c(=S)[nH]c2c1c(=O)[nH]c(=O)n2C	0
CCOC(=O)C1C(=O)NC(SCC(=O)OC)=C(C#N)C1c1ccccc1OCC (configuration not stated)	0
C=CCOc1c(Br)cc(CNn2nnnc2N)cc1OC	0
O=C(CSc1nc2ncccc2[nH]1)NCc1ccccc1	0
C=CCc1c(C)[nH]c(=S)c(C#N)c1C	77	HIV RNase H inh-2=59
CCCCNC(=O)NS(=O)(=O)c1ccc(NS(=O)(=O)c2ccccc2)cc1	0
O=C(CSc1ccc2nnc(-c3ccccc3)n2n1)N1CCCCC1	0
Cc1cccc(C)c1NC(=O)CSCC(=O)O	0
c1ccc(Cn2nnnc2C(c2cccnc2)N2CCN(c3ccccc3)CC2)cc1 (configuration not stated)	0
O=C(NCC(=O)N(CC1CCCO1)C(C(=O)NC1CCCCC1)c1ccc(F)cc1)c1ccco1 (configuration not stated)	0
O=C(NCCCn1ccnc1)C1c2ccccc2Oc2ccccc21	0
COc1ccc(OC)c(-c2cc(C(=O)N3CCN(c4ccccc4)CC3)no2)c1	0
Cc1cccc(-n2ncc3c(Nc4ccc(F)cc4)ncnc32)c1	0
CCOC(=O)N(c1ccccc1)P1(=S)OCCO1	88	HIV RNase H inh-2=57
COc1cccc(C2C(C#N)=C(N)OC(C(C)(C)C)=C2C#N)c1 (configuration not stated)	0
Cc1cccc(-n2c(O)c(C=Nc3ccc4c(c3)OCO4)c3ccccc3c2=O)n1	65	HIV RNase H inh-2=0
Cc1ccc2nc(NC(=O)Cn3cc4c(n3)CCCCC4)sc2c1	0
CCOC(=O)c1nn(-c2ccccc2C)c(=O)c(C#N)c1C	0
CCOC(=O)Nc1sc(=S)n(C)c1C	0
COC(=O)N(c1ccccc1)P1(=S)OCCO1	90	HIV RNase H inh-2=54
COc1ccc(S(=O)(=O)N2CCN(CC(=O)Nc3ccc(C)c(F)c3)CC2)cc1	0
